# RAD54 branch: inhibitors of human RAD54 branch migration. Q92698. inhibition, % at 10.4 µM. hit rate 0.14% among 360,000. RAD54 Holliday junction branch migration, FAM/BHQ fluorescence;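 active = mean normalized replicate activity at least 40 and at least half of replicates scoring 40 or more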;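 note: 0% = median of neutral control wells and 100% = median of positive control wells; inhibitors cause a drop in the FAM fluorescence signal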
# PREPL inhibitor: inhibitors of human prolyl oligopeptidase-like enzyme PREPL; inhibition, % at 5.96 µM; hit rate 0.68% among 320,000; Q4J6C6; AID 2751; recombinant PREPL, fluorescence polarization activity-based probe; in the data active = inhibition above about 43%;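 note: 0% = enzyme with DMSO and 100% = wells lacking enzyme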
# beta cell repl: induces beta-cell replication in MIN6 cells; MIN6 cells proliferation, ATPlite luminescence, 48 h; cells starved in 0.2% serum; 100% = growth in 10% serum; proliferation, % at 10 µM; hit rate 0.29% among 330,000; AID 2380;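 active = compounds whose signal lies at least 3.5 SD above the mean of all wells on their plate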;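 note: 0% = DMSO-treated cells in low-serum medium and 100% = 10% serum control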
# FID counter: counter-screen for HCV NS3 helicase inhibitors: DNA intercalator displacement | inhibition, % at 7.9 µM | hit rate 0.17% among 290,000 | DNA fluorescent intercalator displacement, fluorescence; in the data active = inhibition above about 37%;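 note: 0% = vehicle and 100% = reference compound; higher means more ethidium bromide displaced from hairpin DNA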
# RAD52 inh: RAD52 (human) annealing inhibition. P43351. recombinant RAD52 DNA annealing, FRET fluorescence. inhibition, % at 18.7 µM. hit rate 0.46% among 360,000;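 active = every replicate showing at least 50% inhibition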
# Target sequence (P43351 whole entry, looked up): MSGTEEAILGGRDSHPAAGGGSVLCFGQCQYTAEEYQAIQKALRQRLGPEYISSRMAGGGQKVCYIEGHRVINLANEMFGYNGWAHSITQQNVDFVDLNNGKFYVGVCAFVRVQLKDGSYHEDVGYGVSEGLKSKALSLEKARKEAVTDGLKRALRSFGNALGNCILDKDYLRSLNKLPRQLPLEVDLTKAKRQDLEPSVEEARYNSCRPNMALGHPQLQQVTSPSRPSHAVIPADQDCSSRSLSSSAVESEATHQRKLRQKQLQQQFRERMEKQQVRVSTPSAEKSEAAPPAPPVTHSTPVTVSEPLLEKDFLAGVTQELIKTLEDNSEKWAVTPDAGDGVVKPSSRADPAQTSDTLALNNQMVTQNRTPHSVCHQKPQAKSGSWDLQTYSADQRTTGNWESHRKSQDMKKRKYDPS
# UBC13 inh: inhibitors of human UBC13 polyubiquitin chain formation; P61088; TR-FRET; inhibition, % at 20 µM; hit rate 0.47% among 330,000; AID 485273; in the data active = inhibition above about 45%, passing the limit was not always enough
# The depositor's hits bear a star; i = inactive; x = no result shown. Most compounds without a hit are left out; they make up all but 1.3% or so of the library.
SMILES,RAD54 branch,PREPL inhibitor,beta cell repl,FID counter,RAD52 inh,UBC13 inh
CCn1c(Cc2c(C)[nH]c3ccccc23)nnc1SCC(=O)NCc1ccccc1,-3,-15,0,-30,x,-5
CN(C)CCCN(C(=O)COc1ccccc1)c1nc2cc3c(cc2s1)OCCO3,27,-31,2,22,44,20
Cc1ccc(S(=O)(=O)N(C)C[C@H]2OCCCC[C@@H](C)Oc3ccc(NC(=O)CCCN(C)C)cc3C(=O)N([C@@H](C)CO)C[C@@H]2C)cc1,6,x,x,x,50*,x
CN(C)CC(=O)N[C@H]1CC[C@H](CCn2cc(CN(C)C)nn2)O[C@H]1CO,-15,x,x,x,73*,x
C=CC[C@@H]1C=C(C)C[C@H](C)C[C@H](OC)[C@H]2O[C@@](O)(C(=O)C(=O)N3CCCC[C@H]3C(=O)O[C@H](/C(C)=C/[C@@H]3CC[C@@H](O)[C@H](OC)C3)[C@H](C)[C@@H](O)CC1=O)[C@H](C)C[C@@H]2OC,x,55*,0,x,x,22
COc1ccc(Cn2nnnc2CN2CCCCCC2)cc1,x,8,0,-5,5,3
Cc1ccc(S(=O)(=O)N2[C@@H]3CNC[C@H]2C3c2ccc(-c3ccc(C#N)cc3)cc2)cc1 (stereo not given in full),x,x,x,x,55*,x
C[C@@H]1CN([C@@H](C)CO)C(=O)Cc2cc(NC(=O)CCCN(C)C)ccc2O[C@H]1CN(C)Cc1ccc(Oc2ccccc2)cc1,29,x,x,x,91*,x
CCN(CC)Cc1cc(Nc2c3ccccc3nc3c4ccccc4n(C)c23)cc(CN(CC)CC)c1O,x,x,x,x,106*,x
COc1ccc2c3c(n(C)c2c1)[C@H](CO)NCC31CN(CC2CCOCC2)C1,x,x,x,x,76*,x
OC[C@H]1[C@H](c2ccc(/C=C/c3ccccc3)cc2)[C@H]2CN(Cc3cccnc3)CCCCN21,-1,x,x,x,53*,x
CC=Cc1ccc2n(c1=O)C[C@H]1[C@H](CO)[C@@H](C(=O)NCC3CC3)[C@@H]2N1C(=O)C1CC1 (mixture of isomers),4,x,x,x,-3,x
O=C(N[C@H]1CC[C@@H](CC(=O)N2CCOCC2)O[C@H]1CO)c1ccc2c(c1)OCO2,5,x,x,x,-4,x
CCOc1cc(/C=C2\C(=N)N3N=C(S(=O)(=O)CC)SC3=NC2=O)ccc1OC(=O)c1ccco1,-8,38,-4,-3,-118,-24
COc1ccc(NS(=O)(=O)c2ccc(C)cc2)c([N+](=O)[O-])c1,1,-10,-3,-2,16,-12
CCN(CC)c1ccc2nc3ccc(N)cc3[n+](-c3ccccc3)c2c1,85*,x,-7,x,-309,i
CC1(C)CCCN(C(=O)c2ccc3c(c2NCCO)C(=O)c2ccccc2C3=O)C1,x,53*,-1,-26,x,-344
Cc1ccccc1OCCNc1cc(N2CC(C)NC(C)C2)ccc1[N+](=O)[O-] (stereo not given),13,11,-7,39*,40,22
CO[C@H]1CN(C)C(=O)c2ccc(NC(=O)c3ccccc3F)cc2OC[C@@H](C)N(CC2CC2)C[C@H]1C,4,x,x,x,-10,x
Cc1ccc2nc(CSc3nc(C)cc(C)c3C#N)[nH]c2c1,-7,58*,-4,-6,x,2
CCN1CCC(Nc2ccnc3cc(Cl)ccc23)CC1,19,5,-6,50*,6,4
Nc1ccc(Br)c2c1C(=O)c1ccccc1C2=O,x,19,2,19,x,-250
COc1ccc(-n2cc(CN[C@H]3CCCCNC3=O)c(-c3cccc(F)c3)n2)cc1,-2,4,-5,9,-5,8
CN(C)CCNC(=O)/C(=C/c1ccc(-c2ccc(Cl)cc2)o1)NC(=O)c1ccccc1,25,-3,x,22,x,x
CCCNC(=O)[C@@H]1[C@@H](CO)[C@@H]2Cn3c(ccc(-c4ccccc4OC)c3=O)[C@@H]2N1S(C)(=O)=O,x,x,x,x,1,x
Cc1cc2cc(CNC(=O)COc3ccccc3)ccc2n1C,2,52*,-3,-23,-29,2
OC[C@@H]1CN(Cc2ccc3c(c2)OCO3)C[C@H](n2cnc3c(N4CCOCC4)ncnc32)O1,-2,x,x,x,-11,x
CC1(C)Cc2c(c(N3CCOCC3)nc3sc4c(N5CCOCC5)nnnc4c23)CS1,x,-1,-2,-1,x,-1
N#Cc1ccc(-c2ccc([C@@H]3[C@H]4CN(S(=O)(=O)c5ccccc5)CCCCN4[C@H]3CO)cc2)cc1,-5,x,x,x,-23,x

# Compound activity: PubChem BioAssay, several laboratories
